Compound activity from PubChem.
Compounds with a hit are over-represented: about 1.8% of the library has one in this group of screens.
LYPLA2 inh – LYPLA2 (human) inhibition in PME1 counter-screen; O95372; recombinant LYPLA2, FP-Rh probe fluorescence polarization; inhibition, % at 5.9 µM; 0.38% of 320,000 active;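 active = inhibition above the screen-wide mean plus 3 SD, limit set per campaign, cut at about 26% in these data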;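 note: 0% = LYPLA2 with DMSO and 100% = wells lacking LYPLA2 enzyme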
LYPLA1 counter – counter-screen for PME1 inhibitors: inhibitors of human LYPLA1. recombinant LYPLA1, FP-Rh probe fluorescence polarization. O75608. inhibition, % at 5.9 µM. 0.16% of 320,000 active;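 active = inhibition above the mean of all tested compounds plus 3 SD, set per campaign, cut at about 14% in these data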;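 note: inhibitors block serine hydrolase probe labeling of LYPLA1 so polarization falls; 0% = enzyme with DMSO and 100% = wells lacking LYPLA1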
PME-1 inh – blocks human protein phosphatase methylesterase 1. recombinant PME-1, FP-Rh probe fluorescence polarization. AID 2130. inhibition, % at 5.9 µM. Q9Y570. 0.53% of 320,000 active;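 active = inhibition above the campaign mean of all compounds plus 3 SD, cut at about 26% in these data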;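 note: competitive labeling of PME-1 active site by serine hydrolase directed probe; 0% = PME-1 with DMSO and 100% = wells lacking PME-1 enzyme; inhibitors block probe labeling so polarization falls and inhibition rises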
PAD4 FP inh – blocks human protein arginine deiminase 4; inhibition, % at 6.36 µM; Q9UM07; AID 485272; 0.41% of 330,000 active; recombinant PAD4, RCA probe fluorescence polarization;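 active = percent inhibition above a cutoff equal to the mean of all tested compounds plus 3 SD, cut at about 15% in these data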;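 note: 0% = PAD4 with RCA probe and DMSO and 100% = probe without PAD4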
Target sequence (Q9UM07 whole entry, looked up): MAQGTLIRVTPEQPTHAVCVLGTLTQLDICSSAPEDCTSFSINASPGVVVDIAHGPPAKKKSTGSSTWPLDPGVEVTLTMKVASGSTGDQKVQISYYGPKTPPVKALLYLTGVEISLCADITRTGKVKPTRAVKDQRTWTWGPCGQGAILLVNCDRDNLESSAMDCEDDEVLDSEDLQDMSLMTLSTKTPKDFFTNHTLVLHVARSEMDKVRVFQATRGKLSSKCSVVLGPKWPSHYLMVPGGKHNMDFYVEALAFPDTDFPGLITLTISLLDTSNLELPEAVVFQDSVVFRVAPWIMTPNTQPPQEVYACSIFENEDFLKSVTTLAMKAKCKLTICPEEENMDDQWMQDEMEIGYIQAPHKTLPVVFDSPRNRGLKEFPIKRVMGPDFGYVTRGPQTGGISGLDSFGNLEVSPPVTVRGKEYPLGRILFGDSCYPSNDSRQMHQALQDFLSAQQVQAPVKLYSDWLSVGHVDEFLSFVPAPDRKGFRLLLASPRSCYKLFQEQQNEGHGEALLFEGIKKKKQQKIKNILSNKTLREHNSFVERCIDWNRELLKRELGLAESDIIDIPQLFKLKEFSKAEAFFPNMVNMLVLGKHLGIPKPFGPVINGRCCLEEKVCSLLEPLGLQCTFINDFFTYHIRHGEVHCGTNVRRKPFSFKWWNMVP
GSTO1 counter – GSTO1 inhibition, counter-screen for RBBP9 inhibitors. P78417. recombinant GSTO1, activity-based probe fluorescence polarization. inhibition, % at 5.96 µM. 1.1% of 300,000 active. AID 1974;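 active = inhibition above the campaign mean inhibition plus 3 SD, cut at about 35% in these data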;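 note: 0% = GSTO1-1 with DMSO and 100% = wells lacking GSTO1-1 enzyme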
Fam108B counter – blocks mouse Fam108B hydrolase in RBBP9 counter-screen; recombinant Fam108B, FP-Rh probe fluorescence polarization; inhibition, % at 9.51 µM; 0.33% of 300,000 active;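 active = inhibition above the screen mean inhibition plus 3 SD, computed separately per campaign, cut at about 18% in these data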;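 note: inhibitors lower polarization as less probe binds the enzyme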
Numbers without * were called inactive; nt = no result shown.

SMILES	LYPLA2 inh	LYPLA1 counter	PME-1 inh	PAD4 FP inh	GSTO1 counter	Fam108B counter
CCc1nnc(NC(=O)CSc2nc3c(C)cccc3[nH]2)s1	0	-1	-3	0	36*	4
O=C(O)c1ccc(Nc2cc(Cl)c3nonc3c2[N+](=O)[O-])cc1	4	1	4	-1	-41	6
Cc1ccc(Sc2ccc(NC(=O)CCl)cc2)cc1C	-3	-4	-5	9	78*	2
O=C1c2cccc3cccc(c23)C(=O)C1(O)O	-7	-3	2	3	63*	2
Cc1ccc(-c2nc(SC(C)C(=O)c3c(N)n(C)c(=O)n(C)c3=O)n[nH]2)cc1 (stereo unspecified)	-3	-4	-2	-4	2	-3
CO/N=C/C(=N\Nc1ccc(C)cc1)C(=O)c1ccc(OC)cc1	-10	-3	-6	-1	-5	-8
O=C(O)c1ccc(N/N=C/c2ccc(OC(=O)c3cccc(Cl)c3)cc2)cc1	41*	-3	41*	5	13	3
CCOC(=O)Cc1csc(NC(=O)c2sc3nc4cc(C)ccc4cc3c2N)n1	0	-1	46*	-5	2	4
CC1=NN(c2ccccc2)C(=O)C1=C(C)C	-7	-5	-11	7	35*	-2
O=C(Nc1ccc(F)cc1)C1CCC(CNc2c(N3CCCCC3)c(=O)c2=O)CC1 (stereo unspecified)	2	4	1	2	15	4
COc1ccccc1-c1c(C#N)c(N)nc2c1CCc1ccccc1-2	-13	-8	40*	-14	18	-1
CCOc1ccc(N2C(=O)CS/C2=C(\C(Cl)=C(Cl)Cl)[N+](=O)[O-])cc1	6	-4	3	-19	51*	7
C=C[C@@H]1c2cc(C)ccc2N(S(=O)(=O)c2ccc(C)cc2)[C@H](c2ccccc2)C1(C#N)C#N	-5	2	-1	-3	nt	nt
Cc1[nH]c2ccccc2c1-c1nc2ccccc2[nH]c1=O	-3	-6	2	5	3	3
Cc1ccc(NC(=S)NNc2ccc([N+](=O)[O-])cc2S(=O)(=O)Nc2ccccc2C(=O)O)cc1C	-5	-8	48*	1	-144	9
O=C(/C=C/c1ccccc1)Nc1ccc(C(=O)N2CCCCC2)cc1	-1	-4	-1	-1	-8	-1
N=C1/C(=C\c2coc3ccccc3c2=O)C(=O)N=C2SC=CN12	6	0	15	0	7	9
COc1ccccc1NC(=O)NCc1nc(-c2ccc(C(F)(F)F)cc2)no1	2	-1	2	-2	7	1
Cc1ccc(CN2CCN(/N=C/c3ccc(O)c(O)c3)CC2)cc1	7	1	5	7	36*	1
COc1ccc(C2=NN(Cc3c(F)cccc3Cl)C(=O)CC2)cc1	1	1	44*	1	-3	1
CCc1nnc(NC(=O)c2sc3nc4c(cc3c2N)CCCCCC4)s1	0	1	29*	-1	-14	9
O=C(CN1CCCCC1)N1N=C(c2cccs2)CC1c1cccs1 (stereo unspecified)	0	0	1	-2	5	2
Cc1cc(C)c(S(=O)(=O)N2CCN(c3ccc([N+](=O)[O-])c(-n4nc(C)cc4C)c3)CC2)c(C)c1	-3	-9	-3	0	2	-4
O=C(Oc1ccc2ccccc2c1)c1ccco1	7	3	-4	-4	9	1
COc1cccc(Oc2ccc(S(=O)(=O)N3CCCC3)cc2[N+](=O)[O-])c1	-2	0	26*	-1	-3	2
COC(=O)N1C(=O)[C@](c2ccccc2)(C2CCCC2)N1C(=O)OC	-6	3	70*	-2	2	-3
C/C(=N/Nc1ccnc2cc(Cl)ccc12)c1ccc(O)cc1	-2	-10	33*	0	-8	10
C=CC(=O)Nc1cccc(Oc2cc(Cl)nc3[nH]ccc23)c1	nt	nt	nt	-4	nt	nt
c1ccc(-c2oc3ncnc(NCCCn4ccnc4)c3c2-c2ccccc2)cc1	-2	-1	7	-2	37*	-2
Cc1ccc(S(=O)(=O)c2ccccc2)cc1S	-8	-3	-6	36*	-25	-3
